Screening data from PubChem BioAssay.
PI5P4K alpha inh – inhibitors of human PI5P4K alpha | P48426 | PI5P4Kalpha enzyme, ADP-Glo luminescence, 60 min; hits give low values | max response, % | 330,000 tested, 1.2% active | AID 652105; active = max response of -50% or lower; inconclusive = between -30% and -50%; inactive = -30% or higher; also: value at the top dose of about 77 µM; % is scaled to controls: 0 for no effect and ±100 for the full control effect
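Compounds were pin-transferred onto PI5P4Kalpha and substrate in HEPES pH 7.4 buffer with EGTA, CHAPS and 5% DMSO. ATP (5 microM final) started the reaction, which ran 60 minutes at room temperature before ADP-Glo detection.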
Pol eta inh-1 – DNA polymerase eta (human) inhibition; Potency, µM (titrated, usually from 114 µM), inactives show at the highest dose activity change, negative = inhibition, most hits filed as inhibitors; AID 588591; recombinant Pol eta, fluorescent DNA replication assay; 390,000 tested, 1.2% active; also: potency is read from the fitted curve at half-maximal effect; % is scaled to controls: 0 for no effect and ±100 for the full control effect
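Pol eta (10 nM) was preincubated with compounds for 15 min at room temperature, after which fluorescent replication substrate (50 nM final) was added to start the reaction. Fluorescence was read kinetically at 0 and 10 min.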
Pol iota inh – DNA polymerase iota (human) inhibition | Q9UNA4 | Pol iota fluorescent replication assay, 10 min | Potency, µM (titrated, usually from 115 µM), without a hit: at the highest dose activity, negative = inhibition, hits mostly inhibitors | 390,000 tested, 1% active; also: potency is read from the fitted curve at half-maximal effect
Target sequence (Q9UNA4 whole entry, looked up): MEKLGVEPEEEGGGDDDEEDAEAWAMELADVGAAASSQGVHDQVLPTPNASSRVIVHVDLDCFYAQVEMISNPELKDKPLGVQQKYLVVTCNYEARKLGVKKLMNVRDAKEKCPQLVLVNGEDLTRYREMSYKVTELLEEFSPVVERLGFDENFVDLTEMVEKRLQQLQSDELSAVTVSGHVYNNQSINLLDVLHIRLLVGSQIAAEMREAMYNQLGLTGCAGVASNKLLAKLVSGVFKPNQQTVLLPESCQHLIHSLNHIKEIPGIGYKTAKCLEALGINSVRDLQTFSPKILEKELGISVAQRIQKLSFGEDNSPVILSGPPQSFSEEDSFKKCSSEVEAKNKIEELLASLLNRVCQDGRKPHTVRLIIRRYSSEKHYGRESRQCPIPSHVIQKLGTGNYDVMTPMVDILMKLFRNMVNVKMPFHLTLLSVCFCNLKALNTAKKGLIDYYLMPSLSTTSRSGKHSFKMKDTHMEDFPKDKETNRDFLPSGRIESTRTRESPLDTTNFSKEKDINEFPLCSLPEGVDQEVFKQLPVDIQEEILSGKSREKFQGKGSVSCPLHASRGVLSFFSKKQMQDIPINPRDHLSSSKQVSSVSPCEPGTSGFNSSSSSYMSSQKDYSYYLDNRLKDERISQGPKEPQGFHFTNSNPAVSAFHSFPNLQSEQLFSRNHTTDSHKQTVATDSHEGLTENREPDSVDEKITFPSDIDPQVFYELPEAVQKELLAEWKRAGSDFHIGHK
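Pol iota at 10 nM preincubated 15 min with compounds at room temperature; reaction started with fluorescent substrate, 50 nM final. Fluorescence read kinetically at 0 and 10 min; buffer-only wells as negative control.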
Pol kappa inh-1 – DNA polymerase kappa (human) inhibition; purified Pol kappa, fluorescent DNA synthesis assay, 10 min; Potency, µM (top dose mostly 107 µM), inactives show at the highest dose activity, negative = inhibition, actives largely listed as inhibitors; Q9UBT6; 400,000 tested, 0.53% active; AID 588579; also: potency is read from the fitted curve at half-maximal effect; % is scaled to controls: 0 for no effect and ±100 for the full control effect
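10 nM Pol kappa preincubated 15 min at room temperature with compounds, then reaction started with substrate at 50 nM final. Fluorescence read kinetically at 0 and 10 min; buffer-only wells served as negative control.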
12-LOX inh – blocks human arachidonate 12S-lipoxygenase | 580,000 tested, 1.1% active | purified 12hLO, xylenol orange hydroperoxide absorbance | Potency, µM (doses to about 108 µM), inactives show at the top dose activity change, negative = inhibition, usual class: inhibitors | P18054; also: potency is read from the fitted curve at half-maximal effect; % is scaled to controls: 0 for no effect and ±100 for the full control effect
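Hydroperoxide product was detected by ferrous iron/xylenol orange as the 573 to 405 nm absorbance ratio. Arachidonic acid at 40 uM (final) was turned over for 30 min at room temperature by 150 nM human 12hLO, pH 7.0 Hepes buffer, after 15 min compound preincubation.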
Pol beta inh-1 – blocks human DNA polymerase beta activity; P06746; Pol beta primer extension/strand displacement, fluorescence kinetic; Potency, µM (highest dose often 114 µM), for inactives: top-dose activity change, negative = inhibition, usual class: inhibitors; 340,000 tested, 1.3% active; AID 485314; also: potency is read from the fitted curve at half-maximal effect; % is scaled to controls: 0 for no effect and ±100 for the full control effect
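Values derive from four-parameter Hill fits of normalized kinetic data: reads at 0 and 10 min following addition of 50 nM substrate to 10 nM Pol beta preincubated 15 min with compound.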
Pol beta inh-2 – Inhibitors of human DNA polymerase beta, hit validation; shares compounds with Pol beta inh-1; Pol beta primer extension/strand displacement, fluorescence kinetic; Potency, µM, usual class: inhibitors; 250 tested, 87% active; AID 540280; calls by dose curve; also: potency is read from the fitted curve at half-maximal effect
Klenow counter – inhibits Klenow fragment polymerase in counter-screen | shares compounds with Pol beta inh-1 | Klenow exo- polymerase counter-screen, fluorescent DNA substrate | 250 tested, under 10 active | AID 540300 | activity change, negative = inhibition, % at 57.1 µM
HIV RT inh – inhibits HIV-1 reverse transcriptase in counter-screen; AID 540301; 250 tested, under 10 active; shares compounds with Pol beta inh-1; activity % (negative = inhibition, positive = activation), % at 57.1 µM; HIV-1 RT polymerase activity, counter-screen
POLB valid – DNA polymerase beta inhibition, radiolabeled validation; shares compounds with Pol beta inh-1; radiolabeled primer extension gel assay, phosphorimager; inhibition, % at 10 µM; 110 tested, 91% active;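 active = inhibition at 10 µM of 30% or more; inconclusive = no clear call, values can overlap the other calls; inactive = inhibition at 10 µM under 30%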
BAZ2B inh – confirmation of human BAZ2B bromodomain inhibitors | AlphaScreen BAZ2B / biotin-H3K14Ac peptide displacement | Potency, µM, usual class: inhibitors | 25 tested, 100% active | shares compounds with Pol kappa inh-1; calls by dose curve
AlphaScreen ctr – counter-screen for BAZ2B inhibitors: AlphaScreen signal interference; shares compounds with Pol kappa inh-1; AlphaScreen biotin-His6 peptide bead counterscreen, signal decrease; Potency, µM (top dose mostly 57.1 µM), for the others: at the highest dose activity change, negative = inhibition, actives largely listed as inhibitors; 25 tested, under 10 active; AID 588859;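 active = clear concentration-dependent signal drop in the bead assay lacking the target, so a primary-screen artifact; inconclusive = weak, partial or single-dose response; inactive = no response, so a real primary hit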
PGK validate – validation of Trypanosoma brucei phosphoglycerate kinase inhibitors | shares compounds with Pol kappa inh-1 | 500 tested, 79% active | Potency, µM (doses to about 57.5 µM), for inactives: top-dose activity change, negative = inhibition, usual class: inhibitors | TbPGK coupled GAPDH assay, Kinase-Glo luminescence; also: potency is read from the fitted curve at half-maximal effect; % is scaled to controls: 0 for no effect and ±100 for the full control effect; nearly all actives have a fitted effect of over 65% in size
POLI cherry-pick – Inhibitors of human DNA polymerase iota, confirmation | shares compounds with Pol kappa inh-1 | Pol iota primer extension, TAMRA/BHQ fluorescence | Potency, µM, actives largely listed as inhibitors | 1,500 tested, 77% active; also: potency is read from the fitted curve at half-maximal effect
Pol kappa inh-2 – Pol kappa (human) inhibition, cherry-pick confirmation; shares compounds with Pol eta inh-1; purified Pol-kappa, fluorescent strand-displacement substrate; Potency, µM, most hits filed as inhibitors; 920 tested, 76% active; AID 720501; also: potency is read from the fitted curve at half-maximal effect
Pol eta inh-2 – confirmation of human DNA polymerase eta inhibitors; 2,600 tested, 64% active; shares compounds with Pol eta inh-1; Pol eta primer extension, TAMRA/BHQ fluorescence, 10 min; Potency, µM, usual class: inhibitors; AID 720502; also: potency is read from the fitted curve at half-maximal effect
The depositor's hits bear a star; ? = inconclusive; · = no result shown; [ ] = remark or other dose. An excerpt weighted towards active compounds, which were near 2.9% of everything screened. Unless noted, calls follow the shape of the dose curve; as a rule, active = well fitted curve in the direction sought with a large enough effect; inconclusive = small, poorly fitted or top-dose-only effect, or another doubt; inactive = no such curve, though single readings can be large; an effect the other way counts as inactive or inconclusive.

SMILES	PI5P4K alpha inh	Pol eta inh-1	Pol iota inh	Pol kappa inh-1	12-LOX inh	Pol beta inh-1	others
Cc1ccc([N+](=O)[O-])[c]2c1[O][Hg]2	·	·	·	·	0.051µM*	·
Cn1cc(C(=O)OCC(=O)Nc2c(F)cccc2F)c2ccccc21	·	·	·	·	0.5%	·
C/C(=N\NC(=O)c1ccccc1O)c1c(O)n(C2CCCCC2)c(=O)[nH]c1=O	-9.7	-7.7%	1.7%	-2.1%	55.0%	2.4%
COc1cc2c(cc1OC1CCCC1)NC(=O)C21CCN(c2ccc(C#N)cn2)CC1	·	·	·	·	-4.9%[176 µM]	·
CCN(c1ccc(C)cc1C)S(=O)(=O)c1nnc(NC(=O)c2ccco2)s1	-26.1	79.4µM*	?	-25.9%	-10.6%	-25.2%
CN1CC[C@@]2(C)c3cc(O)ccc3N(C)[C@@H]12	-25.0	?	10µM*	-4.3%	-24.0%	·	POLI cherry-pick=59.7*;Pol eta inh-2=?
C/C(=N\NC(=O)c1ccccc1)c1c(O)n(C2CCCCC2)c(=O)[nH]c1=O	-51.0*	-11.5%	26.3%	-4.7%	4.7%	-0.4%
CCC(=O)Nc1cc(C(=O)O)ccc1S(=O)(=O)c1ccc(C)cc1	-6.4	5.62µM*	?	?	-13.8%	10µM*	Pol beta inh-2=28.2*;Klenow counter=-26.4;HIV RT inh=-14.2;POLI cherry-pick=59.7*;Pol eta inh-2=19*
C#C[C@H]1CN2CC[C@H]1C[C@@H]2CNCc1cccc(Cl)c1	·	·	·	·	66.7%[176 µM]	·
O=C(COC(=O)c1c2c(nc3ccccc13)/C(=C/c1ccco1)CC2)NC1CCCC1	-71.1*	3.55µM*	12.6µM*	31.6µM*	25.1µM*	3.16µM*	Pol beta inh-2=25.1*;Klenow counter=-28.4;HIV RT inh=-5.2;POLB valid=98.8*;BAZ2B inh=7.08*;AlphaScreen ctr=?;POLI cherry-pick=13.4*;Pol kappa inh-2=11.9*;Pol eta inh-2=16.9*
CCOC(=O)c1ccc(N=Cc2c(O)n(-c3ccc(OC)cc3)c(=S)[nH]c2=O)cc1	-1.1	?	-1.4%	-24.6%	-12.3%	-4.8%	POLI cherry-pick=3.77*
CCOC(=O)c1ccc(N=Cc2c(O)n(-c3ccccc3F)c(=S)[nH]c2=O)cc1	-26.9	-28.1%	?	-17.4%	10.4%	30.2%
C=C[C@H]1CN2CC[C@H]1C[C@@H]2CNC(=O)C1CCCCC1	·	·	·	·	62.7%[176 µM]	·
CNc1ccc2nc3ccccc3[n+](C)c2c1	4.0	50.1µM*	35.5µM*	20µM*	56.1%	28.2µM*	POLI cherry-pick=75.2*;Pol kappa inh-2=18.9*;Pol eta inh-2=67.5*
Cc1cc(CN2CCC3CC(=O)NCCC3C2)cc(C)n1 (stereo not drawn)	·	·	·	·	-0.7%[12.5 µM]	·
CN1C(=O)C(=Cc2ccc(Sc3ccccc3)o2)C(=O)N(C)C1=O	2.7	-0.3%	63.8%	-7.6%	?	?
C=C(C)C(=O)Nc1cccc(C2=NOC3(C2)C[C@H](C(N)=O)N(C(=O)COc2ccc(Cl)cc2)C3)c1 (stereo partly drawn)	?	7.94µM*	44.7µM*	17.8µM*	-9.5%	4.47µM*	BAZ2B inh=5.62*;AlphaScreen ctr=-18.0%;POLI cherry-pick=16.8*;Pol eta inh-2=8.49*
CCOc1ccc(NS(=O)(=O)c2ccc(Cl)c(N=Nc3c(O)[nH]c(=S)[nH]c3=O)c2)cc1Br	?	20µM*	·	·	?	·	PGK validate=14.6µM*
CCC(=O)Nc1ccccc1	-4.5	-6.5%	6.0%	-2.0%	-2.0%	23.7%
CC(=O)OC1CCC2(/C=N/O)[C@H]3CCC4(C)C(C5=CC(=O)OC5)CCC4(O)[C@@H]3CCC2(O)C1 (stereo partly drawn)	·	·	·	·	-4.6%	·
O=C1NC(=O)N(c2ccc3c(c2)OCO3)C(=O)/C1=C/c1ccc(N2CCCC2)o1	-1.1	?	?	-6.4%	-17.3%	7.4%
COc1cc2cc(C(=O)N3CC(COS(C)(=O)=O)c4ccc(O)cc43)[nH]c2c(OC)c1OC (stereo not drawn)	-1.3	3.16µM*	1.78µM*	10µM*	·	·	POLI cherry-pick=4.74*;Pol kappa inh-2=2.99*;Pol eta inh-2=6.75*
COCCNC(=O)[C@H]1CN2CCC1C[C@@H]2Cn1cc(-c2ccc(OC)cc2)nn1 (stereo partly drawn)	·	·	·	·	-17.1%[176 µM]	·
C=C(C)C(=O)Nc1cccc(C2=NOC3(C2)C[C@@H](C(N)=O)N(C(=O)C2(C)CC2)C3)c1 (stereo partly drawn)	-28.8	3.16µM*	50.1µM*	44.7µM*	-5.3%	1.12µM*	BAZ2B inh=1.26*;AlphaScreen ctr=?;PGK validate=?;POLI cherry-pick=?;Pol eta inh-2=9.53*
C=C(C)C(=O)Nc1cccc(C2=NOC3(C2)C[C@H](C(N)=O)N(C(=O)/C=C/C)C3)c1 (stereo partly drawn)	-11.2	8.91µM*	?	?	-17.1%	5.01µM*	Pol beta inh-2=7.08*;Klenow counter=2.7;HIV RT inh=9.0;BAZ2B inh=7.08*;AlphaScreen ctr=-6.6%;POLI cherry-pick=?;Pol eta inh-2=19*
COc1cc2c(cc1OCc1ccccc1)NC(=O)C21CCN(c2ccccn2)CC1	·	·	·	·	-12.8%[176 µM]	·
CN1C(=O)[C@H]2CN(Cc3ccc(Br)s3)C[C@H]2C1=O	·	·	·	·	39.3%	·
CC1OC(=O)[C@@H](C(C)C)NC(=O)C(C(C)C)OC(=O)[C@H](C(C)C)NC(=O)C(C)OC(=O)[C@@H](C(C)C)NC(=O)C(C(C)C)OC(=O)[C@H](C(C)C)NC(=O)C(C)OC(=O)[C@@H](C(C)C)NC(=O)C(C(C)C)OC(=O)[C@H](C(C)C)NC1=O (stereo partly drawn)	·	·	·	·	2.5%	·
CCNC(=O)Nc1ccc(OCC(=O)N2CCN(CC(C)C)CC2)nc1	·	·	·	·	17.0%	·
